According to PubChem BioAssay (NCATS):
Inconclusive results are not listed. Calls of active or inactive are those of the source. The call rests on the fitted dose curve; in most records, active means well fitted inhibition curve with a large enough effect; inconclusive means small, poorly fitted or top-dose-only effect; inactive means flat fitted curve, though single readings scatter. Where a SMILES comes first, the peptide text is derived from it. The star is where a group is joined. Cbz = O=C(OCc1ccccc1)*; CH2Cl = ClC*

tested on: HEK293; assay: Cytotoxic Profiling of Annotated Libraries Using Quantitative High-Throughput Screening (AID 1296008); details: Five cell lines viability, CellTiter-Glo ATP luminescence, 48-72 h; max response: stronger effect = lower value; further: nearly all actives have a fitted effect of over 60% in size
Summary of the method: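 Cytotoxicity was measured as CellTiter-Glo ATP luminescence, read after 10 min at room temperature. Compound treatment of the cells lasted 48 or 72 hr at 37 degrees Celsius in a qHTS format.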
Potency means the concentration at half of the fitted maximal effect.

SMILES | Potency
CN(C)C(=O)COC(=O)c1cc(-c2ccc(C3CCNCC3)cc2)c2ccc(-c3ccc(C(F)(F)F)cc3)cc2c1 | 4.61 µM (active)
CCCc1cc(C)[nH]c(=O)c1CNC(=O)c1cc(-c2ccnc(N3CCN(C)CC3)c2)cc2c1cnn2C(C)C | 8.2 µM (active)
CC[C@@H](C)[C@@H]1OC2(C=C[C@H]1C)C[C@@H]1C[C@H](C/C=C(\C)[C@H](O[C@H]3C[C@H](OC)[C@H](O[C@H]4C[C@H](OC)[C@H](NC(C)=O)[C@H](C)O4)[C@H](C)O3)[C@H](C)/C=C/C=C3\CO[C@H]4[C@H](O)C(C)=C[C@@H](C(=O)O1)[C@@]34O)O2 (stereo not given in full) | 3.21 µM (active)
CCC(CC)C(c1ccc(Nc2nc3ccccc3s2)cc1)n1cncn1 (stereo not given) | 10.3 µM (active)
C/C=C(/C)C(=O)O[C@H]1C=C(CO)C(=O)[C@H](OC(=O)/C(C)=C/CO)[C@H]1C(C)C | 3.6 µM (active)
CNc1ccc([N+](=O)[O-])c(Nc2ccc3[nH]ncc3c2)n1 | 18.4 µM (active)
COc1ccc(CNc2nc(N(CCO)CCO)nc3c2ncn3C(C)C)cc1 | 4.61 µM (active)
C=C1C(=O)O[C@H]2C[C@@H](C)[C@@H]3CCC(=O)[C@@]3(C)C[C@H]12 | 6.51 µM (active)
N#C/C(=C1\Nc2ccccc2S1)c1ccnc(NCCc2cccnc2)n1 | 7.31 µM (active)
Cc1cc(-c2nc3cc(F)ccc3s2)ccc1NC(=O)[C@@H](N)CCCCN | 14.6 µM (active)
C[C@H]1[C@H](/C=C/c2ccc(-c3ccccc3C#N)cn2)[C@@H]2[C@@H](C)OC(=O)[C@@H]2C[C@@H]1C | 13 µM (active)
C[C@H](Oc1cc(-c2cnn(C3CCNCC3)c2)cnc1N)c1c(Cl)ccc(F)c1Cl | 9.2 µM (active)
N#Cc1ccc2ncnc(NCCc3ccccc3)c2c1 | 18.4 µM (active)
Cc1nc(Nc2cnn(C3CCNCC3)c2)nc2c1N(C)C(=O)c1cc3ccccc3cc1N2C | 25.9 µM (active)
Cc1cc(N2CCOCC2)ccc1Nc1nc(NC2CCCCC2)c2[nH]cnc2n1 | 0.326 µM (active)
CCCc1cc(C)[nH]c(=O)c1CNC(=O)c1cc(-c2ccc(N3CCN(C(C)C)CC3)nc2)cc2c1cnn2C(C)C | 11.6 µM (active)
CC(=O)OC1[C@H]2[C@@H](C[C@@H](C)[C@@H]3C=CC(=O)[C@@]13C)OC(=O)[C@@H]2C (stereo not given in full) | 16.4 µM (active)
C=C1CC2[C@@]3(C)C=CC(=O)C(C)(C)C3=C(O)C(=O)[C@@]2(C)C2(C(=O)OC)C(=O)C(C)OC(=O)[C@@]12C (stereo not given in full) | 7.96 µM (active)
C=C1C(=O)O[C@@H]2C[C@@]3(C)CCCC(=C)[C@]3(O)C[C@H]12 | 13 µM (active)
CCCCCCCCn1cc(CN(CC)CC)c2cc(-c3cnc(N)nc3)ccc21 | 16.4 µM (active)

SMILES | Potency
FC(F)(F)c1ccc(CNc2ccc(Cc3c[nH]c4ncc(Cl)cc34)cn2)cn1 | 26.3 µM (active)
CC(C)C[C@H](NC(=O)CNC(=O)OCc1ccccc1)C(=O)N[C@@H](Cc1ccccc1)C(=O)CCl (Cbz-Gly-Leu-Phe-CH2Cl) | 9.2 µM (active)
COc1cc(-n2cnc3cc(-c4ccc(Cl)cc4)sc3c2=O)ccc1OCCN1CCCC1 | 10.3 µM (active)
CC(C)CC(=O)c1c(O)cc2c(c1O)C(CC(C)C)C1=C(O2)C(C)(C)C(=O)C(C)(C)C1=O (stereo not given) | 5.63 µM (active)
CC(OC1OCCN(Cc2n[nH]c(=O)[nH]2)C1c1ccc(F)cc1)c1cc(C(F)(F)F)cc(C(F)(F)F)c1 (stereo not given) | 11.6 µM (active)
Cc1cc2occ(CN(C)CCN(C)Cc3cn(-c4cccc(C(F)(F)F)c4)c4ccccc34)c(=O)c2cc1C | 8.2 µM (active)
Cc1[nH]c(/C=C2\C(=O)Nc3ccc(F)cc32)c(C)c1C(=O)NCCN1CCCC1 | 14.6 µM (active)
Cc1cc(F)c(C(=O)Nc2cccc(-c3nncn3C(C)C)n2)cc1-n1cnc(C2CC2)c1 | 10 µM (active)
Cn1ncc(Cl)c1-c1cc(C(=O)N[C@H](CN)Cc2cccc(F)c2)sc1Cl | 1.3 µM (active)
C=C1C(=O)OC2/C=C(\C)CC3C=C(CC/C=C(\C)CCC12)C(=O)O3 (stereo not given) | 11.4 µM (active)
O=C(Nc1ccc2[nH]nc(-c3ccncc3)c2c1)[C@@H]1CCN(CC(=O)N2CCN(c3ccc(-c4ncccn4)cc3)CC2)C1 | 10.3 µM (active)
CC1CCCC(O)CC(=O)c2c(O)cc(O)cc2CC(=O)O1 (stereo not given) | 8.05 µM (active)
CCN1CCN(Cc2ccc(NC(=O)c3ccc(C)c(Oc4ccnc5[nH]ccc45)c3)cc2C(F)(F)F)CC1 | 9.04 µM (active)
Cn1ncc(Cl)c1-c1cc(C(=O)N[C@H](CN)Cc2ccc(F)c(F)c2)oc1Cl | 0.366 µM (active)
C/C=C(/C)C(=O)O[C@H]1[C@H](OC(=O)/C(C)=C\C)[C@@]23C(CC1(C)C)[C@]1(CCC4[C@@]5(C)CC[C@H](O[C@@H]6O[C@H](C(=O)O)[C@@H](O)[C@H](O[C@@H]7O[C@H](CO)[C@H](O)[C@H](O)[C@H]7O[C@@H]7O[C@@H](C)[C@H](O)[C@@H](O)[C@H]7O[C@@H]7OC[C@@H](O)[C@H](O)[C@H]7O)[C@H]6O[C@@H]6O[C@H](CO)[C@H](O)[C@H](O)[C@H]6O)C(C)(C)C5CC[C@@]4(C)[C@]1(C)C[C@H]2O)O[C@H]3O (stereo not given in full) | 1.74 µM (active)
C=CC(=O)N1CCN(C(=O)CNc2cc(-c3ccccc3Cl)c(Cl)cc2OC)CC1 | 18.4 µM (active)
CCN1CCN(Cc2ccc(NC(=O)c3ccc(C)c(Oc4ncnc5[nH]c(C)cc45)c3)cc2C(F)(F)F)CC1 | 13 µM (active)
COc1cc2c(NC3CCN(C(C)C)CC3)nc(N3CCC(F)(F)CC3)nc2cc1OCCCN1CCCC1 | 8.2 µM (active)
CCCCCCCCC(=O)N[C@H](CN1CCCC1)[C@H](O)c1ccc2c(c1)OCCO2 | 7.31 µM (active)
C/C1=C\CCC2=CC(OC2=O)C(C)(C)/C=C/C1=O (stereo not given) | 6.51 µM (active)
